Data on eight molecules can be found in the supplement of paper PMC6124720.

The structures appear in SMILES notation.

This experiment relates to Pseudogymnoascus destructans 20631-21. The experiment is described as follows: growth activity index (DuctApe, 0 = no growth, 9 = maximal growth) (index 0-9); higher = more fungal growth (less inhibition), active = 0 or less; extreme values may be limits of the assay. Particulars: temperature: 13 °C, YPD.
Setting [1] is: concentration level (1-4, increasing; Biolog proprietary): 1.
[2] abbreviates: concentration level (1-4, increasing; Biolog proprietary): 2.
The mark [3] stands for this setting: concentration level (1-4, increasing; Biolog proprietary): 3.
Setting [4] is: concentration level (1-4, increasing; Biolog proprietary): 4.
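Also: biolog Phenotype Microarray plates PM21–25, OD595 followed daily over 11 days, growth curves converted to index, mean of two independent experiments.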

`CC(C)Cc1ccc(C(C)C(=O)O)cc1` (configuration not stated) [Ibuprofen] (Biolog plate: PM25): the growth activity index was 4.33 (inactive) under setting [1], 4.67 (inactive) under setting [2], 4 (inactive) under setting [3] and 5 (inactive) under setting [4].

Take `CN(C)[C@@H]1C(O)=C(C(N)=O)C(=O)[C@@]2(O)C(O)=C3C(=O)c4c(O)ccc(Cl)c4[C@@](C)(O)[C@H]3C[C@@H]12` [Chlortetracycline] (Biolog plate: PM24): the growth activity index was 5.67 (inactive) under setting [1], 4.33 (inactive) under setting [2], 6 (inactive) under setting [3] and 7 (inactive) under setting [4].

With `N[C@@H]1CONC1=O` [D-Cycloserine] (Biolog plate: PM21), the growth activity index under setting [1] is 4 (inactive), the growth activity index under setting [2] was 5 (inactive), the growth activity index under setting [3] is 4.25 (inactive) and the growth activity index under setting [4] was 0 (active).

As to `c1ccc(-c2ccccn2)nc1` [2,2`-Dipyridyl] (Biolog plate: PM21), the growth activity index was 5 (inactive) under setting [1], 5 (inactive) under setting [2], 5.25 (inactive) under setting [3] and 5.25 (inactive) under setting [4].

With `COc1cc(/C=C/C(=O)O)ccc1O` [Ferulic acid] (Biolog plate: PM25), the growth activity index by setting is: under setting [1], 1 (inactive); under setting [2], 0 (active); under setting [3], 0 (active); under setting [4], 1 (inactive).

`CCCCCCCCCCCCCCCCOP(=O)([O-])OCC[N+](C)(C)C` [Miltefosine] (Biolog plate: PM22): the growth activity index is 5 (inactive) under setting [1], 3 (inactive) under setting [2], 0 (active) under setting [3] and 0 (active) under setting [4].

For the molecule `NC(=O)NO` [Hydroxyurea] (Biolog plate: PM25), the growth activity index is, setting by setting: under setting [1], 1 (inactive); under setting [2], 0.333 (inactive); under setting [3], 0 (active); under setting [4], 0 (active).

`OB(O)O` [Boric acid] (Biolog plate: PM22): the growth activity index is 5.33 (inactive) under setting [1], 0.333 (inactive) under setting [2], 0 (active) under setting [3] and 0 (active) under setting [4].
